From PubChem BioAssay AID651871 (Sanford-Burnham Center for Chemical Genomics, 2012)
“And” between values parts separate entries of the source, which are not always exact repeats. Identical values can stand only once.

Tested on: HL-1
Assay: protection of cardiomyocytes from stress damage, SAR follow-up, cell-based, panel, H9c2 and HL-1, ATP luminescence, set 2 (AID 651871);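 note: cells exposed to stressor for 2 h before ATP readout; reference of the scale not given here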
Conditions: H9c2/HL-1 cardiomyocytes, 2-deoxyglucose stress, with 2-deoxyglucose, run 6, at 19.8 µM (top of the series)

COc1ccc2c(c1OC)C(=O)N1c3ccccc3C(=O)N(Cc3cccc(Cl)c3Cl)C21 (stereo unspecified)
activity (protection/inhibition): 29.6% and 37.4%
